# Values without a mark were called inactive.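 How the source made its calls: active = AUC reduced over 20% with Padj below 0.05 in at least 2 of 3 replicates; inactive = otherwise.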
# System: Bifidobacterium longum subsp. longum
# Assay: growth AUC relative to DMSO control (median of replicates) (fraction); higher = more growth (less inhibition), active = hit call of the paper
# Conditions: 20 µM; 24 h
# Method in brief: (§1)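 Three biological replicates, each grown on a separate day, were combined as a median for every value. In each, a gut bacterial monoculture in mGAM started at OD600 0.05 and grew anaerobically at 37 °C with 20 µM compound (1% DMSO), with OD600 read hourly over 24 h. Area under the growth curve was normalised against the plate median of solvent-only wells, or against row and column medians on the industrial chemical plate, after the minimum OD was set to 0.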
row,SMILES,growth AUC
1,O=C(O)Cc1c(Cl)ccc(Cl)c1Cl,1.04
2,COc1cc(OC)c(Cl)cc1N,0.912
3,O=S(Cc1ccc(Cl)cc1)c1ccc(Cl)cc1 (stereo not drawn),1.05
4,Cc1cc(C)c(C2=C(O)C3(CCCC3)OC2=O)c(C)c1,1.04
5,CN(C)C(=O)c1cccnc1S(N)(=O)=O,1.02
6,CCCN(CCOc1c(Cl)cc(Cl)cc1Cl)C(N)=O,0.971
7,Cc1nn(C)c(OCC(=O)c2ccccc2)c1C(=O)c1ccc(Cl)cc1Cl,0.992
8,CC(C)(C)Nc1nc(N)nc(Cl)n1,0.982
9,COC(=O)c1c(Cl)nn(C)c1S(=O)(=O)NC(=O)Nc1nc(OC)cc(OC)n1,1.06
10,[S],1.01
11,CCCCCCCCc1c(CC)nc2ncnn2c1N,0.995
12,Cn1cc(C(=O)Nc2ccccc2-c2cc(F)c(F)c(F)c2)c(C(F)F)n1,0.919
13,CCCOc1nc2ccc(I)cc2c(=O)n1CCC,0.937
14,CNc1nc(NC(C)C)nc(SC)n1,0.862
15,CC(C)(C)[C@@H](O)[C@@H](Cc1ccc(Cl)cc1)n1cncn1 (mixture of isomers),1.09
16,Cc1ccc2c(c1)[C@H](Nc1nc(N)nc(C(C)F)n1)[C@@H](C)C2 (stereo partly drawn),1.03
17,CCN(CC)c1nc(C)cc(=O)[nH]1,1.02
18,Clc1ccc(C(c2ccccc2Cl)C(Cl)Cl)cc1 (stereo not drawn),1.03
19,CSc1nc(NC2CC2)nc(NC(C)(C)C)n1,1.04
20,CCc1cccc(C)c1N(C(=O)C(=O)O)[C@@H](C)C(=O)O,0.908

row,SMILES,growth AUC
1,CCNc1nc(NC(C)(C)C)[nH]c(=O)n1,1.03
2,CC(C)N(C(=O)C(=O)O)c1ccccc1,1.08
3,Cc1nn(C)c(F)c1C(=O)Nc1ccccc1C(C)CC(C)C (stereo not drawn),0.992
4,CC(C)c1cc(Oc2ccccc2)cc(C(C)C)c1NC(=S)NC(C)(C)C,0.929
5,CCCCOCCOC(=O)COc1ccc(Cl)cc1Cl,0.984
6,CCOC(=O)C(C)Oc1ccc(Oc2nc3ccc(Cl)cc3o2)cc1 (racemic),0.989
7,C/C=C/C(=O)Oc1c(C(C)CCCCCC)cc([N+](=O)[O-])cc1[N+](=O)[O-] (mixture of isomers),0.289 (active)
8,c1ccc2c(c1)Cc1ccccc1-2,0.925
9,CC(C)(C)C(O)/C(=C\c1ccc(Cl)cc1)n1cncn1 (stereo not drawn),1.04
10,Oc1ccccc1,0.998
11,Cc1c(Br)c2ccc(F)cc2n1S(=O)(=O)c1ncn(S(=O)(=O)N(C)C)n1,1.05
12,NC(Cn1cncn1)C(=O)O (stereo not drawn),0.966
13,CCCCC(CC)COC(=O)COc1ccc(Cl)cc1C (stereo not drawn),0.986
14,c1ccc(CNc2ncnc3nc[nH]c23)cc1,0.975
15,CON=C(Cc1cccnc1)c1ccc(Cl)cc1Cl,0.998
16,COC(=O)Cc1cccc2ccccc12,1.02
17,CC1(C)C(=O)Oc2ccc(OS(C)(=O)=O)cc21,0.988
18,CN(C)c1ccc(N=NS(=O)(=O)[O-])cc1.[Na+],0.978
19,CCOC(=O)Cn1c(=O)sc2cccc(Cl)c21,1.04

# System: Clostridium difficile
# Assay: as above
# Conditions: 20 µM; 24 h
# Method in brief: as §1
row,SMILES,growth AUC
1,O=C(O)Cc1c(Cl)ccc(Cl)c1Cl,1
2,COc1cc(OC)c(Cl)cc1N,1.01
3,O=S(Cc1ccc(Cl)cc1)c1ccc(Cl)cc1 (stereo not drawn),0.977
4,Cc1cc(C)c(C2=C(O)C3(CCCC3)OC2=O)c(C)c1,1.04
5,CN(C)C(=O)c1cccnc1S(N)(=O)=O,1.05
6,CCCN(CCOc1c(Cl)cc(Cl)cc1Cl)C(N)=O,0.987
7,Cc1nn(C)c(OCC(=O)c2ccccc2)c1C(=O)c1ccc(Cl)cc1Cl,0.947
8,CC(C)(C)Nc1nc(N)nc(Cl)n1,0.997
9,COC(=O)c1c(Cl)nn(C)c1S(=O)(=O)NC(=O)Nc1nc(OC)cc(OC)n1,1
10,[S],1.01
11,CCCCCCCCc1c(CC)nc2ncnn2c1N,0.972
12,Cn1cc(C(=O)Nc2ccccc2-c2cc(F)c(F)c(F)c2)c(C(F)F)n1,0.98
13,CCCOc1nc2ccc(I)cc2c(=O)n1CCC,0.964
14,CNc1nc(NC(C)C)nc(SC)n1,1.01
15,CC(C)(C)[C@@H](O)[C@@H](Cc1ccc(Cl)cc1)n1cncn1 (mixture of isomers),0.938
16,Cc1ccc2c(c1)[C@H](Nc1nc(N)nc(C(C)F)n1)[C@@H](C)C2 (stereo partly drawn),0.998
17,CCN(CC)c1nc(C)cc(=O)[nH]1,1.01
18,Clc1ccc(C(c2ccccc2Cl)C(Cl)Cl)cc1 (stereo not drawn),1
19,CSc1nc(NC2CC2)nc(NC(C)(C)C)n1,1.04
20,CCc1cccc(C)c1N(C(=O)C(=O)O)[C@@H](C)C(=O)O,0.903

row,SMILES,growth AUC
1,CCNc1nc(NC(C)(C)C)[nH]c(=O)n1,0.951
2,CC(C)N(C(=O)C(=O)O)c1ccccc1,1.02
3,Cc1nn(C)c(F)c1C(=O)Nc1ccccc1C(C)CC(C)C (stereo not drawn),0.982
4,CC(C)c1cc(Oc2ccccc2)cc(C(C)C)c1NC(=S)NC(C)(C)C,0.957
5,CCCCOCCOC(=O)COc1ccc(Cl)cc1Cl,0.993
6,CCOC(=O)C(C)Oc1ccc(Oc2nc3ccc(Cl)cc3o2)cc1 (racemic),1.01
7,C/C=C/C(=O)Oc1c(C(C)CCCCCC)cc([N+](=O)[O-])cc1[N+](=O)[O-] (mixture of isomers),0.0443 (active)
8,c1ccc2c(c1)Cc1ccccc1-2,1.01
9,CC(C)(C)C(O)/C(=C\c1ccc(Cl)cc1)n1cncn1 (stereo not drawn),0.991
10,Oc1ccccc1,1.02
11,Cc1c(Br)c2ccc(F)cc2n1S(=O)(=O)c1ncn(S(=O)(=O)N(C)C)n1,1.07
12,NC(Cn1cncn1)C(=O)O (stereo not drawn),0.981
13,CCCCC(CC)COC(=O)COc1ccc(Cl)cc1C (stereo not drawn),0.979
14,c1ccc(CNc2ncnc3nc[nH]c23)cc1,0.932
15,CON=C(Cc1cccnc1)c1ccc(Cl)cc1Cl,1
16,COC(=O)Cc1cccc2ccccc12,1.01
17,CC1(C)C(=O)Oc2ccc(OS(C)(=O)=O)cc21,0.99
18,CN(C)c1ccc(N=NS(=O)(=O)[O-])cc1.[Na+],1.03
19,CCOC(=O)Cn1c(=O)sc2cccc(Cl)c21,0.997

# From the supplement of paper PMC12669032
